The text below walks through data of PubChem BioAssay.

The structures appear in SMILES notation. Active and inactive are the calls of the source.

One assay concerns the target Albumin (Bos taurus) (UniProt P02769). In words: bovine serum albumin binders on microarray, profiling panel, artefact control for SMM control protein annotation, biochemical, small-molecule microarray, Alexa647 label, 635/667 nm fluorescence (AID 1118).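 Note: score merges 667 nm emission intensity and signal-to-noise per printed compound spot.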 The note with it: BSA-A647 binding, fluorescence 635 nm, higher = more signal.
A short description of assay [1]: small-molecule microarray binders of probe aXIP, primary screen, biochemical, NeuroSMM set, 635/667 nm fluorescence (AID 1119).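 Note: probe is the protein aXip251-270 applied at 1 µg/mL to compound-printed slides; binding of probe to printed compounds measured as 667 nm fluorescence plus signal to noise.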 The note with it: higher = more signal, called active from +8 up or from −8 down.
Assay [2] can be described thus: small-molecule binders of probe aNOTCH3, primary screen, biochemical, small-molecule microarray, 635/667 nm fluorescence (AID 1120).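 Note: probe is a biotin-tagged antibody raised against NOTCH3 rather than NOTCH3 protein; score merges spot fluorescence near 667 nm with spot signal to noise.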 The note with it: higher = more signal.
Assay [3] in a line: small-molecule binders of probe aNOTCH2, primary screen, biochemical, small-molecule microarray, 635/667 nm fluorescence (AID 1121).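 Note: score merges feature fluorescence read at 667 nm with its signal to noise.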 The note with it: higher = more signal.
In assay [4] the target is Carbonic anhydrase 2 (Homo sapiens) (UniProt P00918). Put plainly: CAII small-molecule binders, profiling panel, biochemical, small-molecule microarray, Alexa647-labelled CAII (AID 1122). The note with it: CAII-A647 binding fluorescence, higher = more signal.
Assay [5] can be described thus: COS7 lysate on small-molecule microarray, probe aHis, 635 nm (AID 1123).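 Note: z-score combines 667nm fluorescence intensity with signal-to-noise per printed compound spot.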 The note with it: COS7 cell lysate, fluorescence, higher = more signal.
Assay [6] is described as follows: compound binding in COS7 lysate, probe aLAP1, primary screen, cell lysate, small-molecule microarray (AID 1124).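 Note: lysate comes from COS7 cells expressing LAP1 and is applied at 0.3 µg/mL; score merges spot fluorescence near 667 nm with signal-to-noise over triplicate slides.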 The note with it: probe aLAP1, fluorescence, higher = more signal.
In another assay the test system is Sam68 (KHDRBS1). Put plainly: Sam68 small-molecule binders, primary screen, biochemical, small-molecule microarray, 635 nm fluorescence (AID 1125).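 Note: score merges 667 nm channel intensity with signal to noise over triplicate slides.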 The note with it: small-molecule microarray binding, higher = more signal.
The test system of assay [7] is Chordin-like protein 2 (CHRDL2). Put plainly: CHRDL2 small-molecule binders, primary screen, biochemical, small-molecule microarray, 635 nm fluorescence (AID 1126).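 Note: printed compound slides probed with Chrdl2 protein at 4 µg/mL for 1 h at 4 C; score merges 667 nm emission intensity with signal to noise over three replicate slides.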 The note with it: small-molecule microarray binding, fluorescence 635 nm; higher = more signal.
The target in assay [8] is Concanavalin-A (Canavalia ensiformis) (UniProt P02866). In words: ConA small-molecule binders, primary screen, artefact control for SMM control protein annotation, biochemical, small-molecule microarray, Alexa647 label, 635 nm (AID 1127).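 Note: z combines 667 nm emission intensity with signal-to-noise across three replicate slides.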 The note with it: ConA-A647 binding fluorescence, higher = more signal.
The nature of assay [9]: anti-His antibody binders, primary screen, artefact control for SMM control protein annotation, biochemical, small-molecule microarray, 635 nm fluorescence (AID 1128).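 Note: score merges feature fluorescence with signal-to-noise for each printed compound spot.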 The note with it: anti-His Alexa647 antibody binding, higher = more signal.
In assay [10] the test system is Human papillomavirus type 1a E7 protein (residues 1-88). Put plainly: HPV1a E7 small-molecule binders, primary screen, biochemical, small-molecule microarray, residues 1-88, 635 nm (AID 1129). The note with it: small-molecule microarray binding, fluorescence 635 nm; higher = more signal.
The target in assay [11] is Focal adhesion kinase 1 (Homo sapiens) (UniProt Q05397). Put plainly: small-molecule microarray binders of FAK, primary screen, biochemical, 635/667 nm fluorescence, BSA, DTT (AID 1130).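 Note: composite of spot emission at 667 nm and signal to noise over triplicate slides.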 The note with it: PTK2 binding, 635 nm fluorescence, higher = more signal.
Assay [12] has as its system Fibrinogen (Alexa647-labelled). Put plainly: fibrinogen binders on compound microarrays, profiling panel, artefact control for SMM control-protein annotation, biochemical, small-molecule microarray, 635/667 nm fluorescence (AID 1131).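 Note: z-score merges 667 nm fluorescence with per-spot signal-to-noise over triplicate slides.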 The note with it: fibrinogen-A647 binding fluorescence, higher = more signal.
Assay [13] concerns the target Follistatin (Homo sapiens) (UniProt P19883). Put plainly: follistatin binders on small-molecule microarrays, primary screen, biochemical, small-molecule microarray, 635/667 nm fluorescence (AID 1132). The note with it: FST binding, 635 nm fluorescence, higher = more signal.
Assay [14] addresses Fibroblast growth factor 2 (Homo sapiens) (UniProt P09038). In words: FGF2 binders on small-molecule microarrays, primary screen, biochemical, small-molecule microarray, 635/667 nm fluorescence (AID 1133). The note with it: small-molecule microarray binding, FGF2, fluorescence 635/667; higher = more signal.
Assay [15] can be described thus: mitochondrial membrane potential change in A549 cells, profiling panel, cell-based, JC-1 fluorescence, basal, 24 h, 100 nL (AID 1138).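 Note: A549 lung adenocarcinoma cells under basal conditions with no added stimulus; test concentration not given here.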 The note with it: higher = more signal.
In another assay the test system is Lefty1. Put plainly: Lefty1 binders on small-molecule microarrays, primary screen, biochemical, small-molecule microarray, 635/667 nm fluorescence (AID 1139). The note with it: small-molecule microarray binding, fluorescence 635/667; higher = more signal.
Assay [16] has as its system wheat germ agglutinin (Triticum aestivum), Alexa647-labelled. Put plainly: wheat germ agglutinin binders on compound microarrays, profiling panel, artefact control for SMM control-protein annotation, biochemical, small-molecule microarray, 635/667 nm fluorescence (AID 1140).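 Note: score merges 667 nm feature emission with signal to noise over triplicate slides.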 The note with it: WGA-A647 binding, 635 nm fluorescence, higher = more signal.
For assay [17], the target named is Luciferin 4-monooxygenase (Photinus pyralis) (UniProt P08659). Put plainly: firefly luciferase enzyme inhibitors, primary screen, biochemical, luminescence, purified enzyme, 2006 set (AID 1141).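 Note: cell-free assay with purified firefly luciferase at 100 ng per well in PBS; test concentration not given here.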 The note with it: SteadyGlo luminescence, 30 min, higher = more signal, called active from +8 up or from −8 down.
Chain of Luciferin 4-monooxygenase (Photinus pyralis) (P08659 whole entry, looked up): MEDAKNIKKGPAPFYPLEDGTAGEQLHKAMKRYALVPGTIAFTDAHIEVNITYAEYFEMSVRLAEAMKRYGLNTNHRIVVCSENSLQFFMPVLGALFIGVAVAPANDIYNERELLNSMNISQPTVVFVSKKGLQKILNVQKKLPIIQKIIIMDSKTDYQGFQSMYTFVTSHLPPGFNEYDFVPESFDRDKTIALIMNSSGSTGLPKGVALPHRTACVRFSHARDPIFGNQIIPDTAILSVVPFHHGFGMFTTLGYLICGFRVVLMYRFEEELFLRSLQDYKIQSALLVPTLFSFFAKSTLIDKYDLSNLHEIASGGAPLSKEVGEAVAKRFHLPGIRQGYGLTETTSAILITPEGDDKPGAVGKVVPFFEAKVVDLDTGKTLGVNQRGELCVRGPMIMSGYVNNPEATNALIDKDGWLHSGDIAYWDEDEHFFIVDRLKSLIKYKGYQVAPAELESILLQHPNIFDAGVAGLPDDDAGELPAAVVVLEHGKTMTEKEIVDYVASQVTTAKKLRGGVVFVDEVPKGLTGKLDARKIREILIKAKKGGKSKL

Chain of Focal adhesion kinase 1 (Homo sapiens) (Q05397 whole entry, looked up): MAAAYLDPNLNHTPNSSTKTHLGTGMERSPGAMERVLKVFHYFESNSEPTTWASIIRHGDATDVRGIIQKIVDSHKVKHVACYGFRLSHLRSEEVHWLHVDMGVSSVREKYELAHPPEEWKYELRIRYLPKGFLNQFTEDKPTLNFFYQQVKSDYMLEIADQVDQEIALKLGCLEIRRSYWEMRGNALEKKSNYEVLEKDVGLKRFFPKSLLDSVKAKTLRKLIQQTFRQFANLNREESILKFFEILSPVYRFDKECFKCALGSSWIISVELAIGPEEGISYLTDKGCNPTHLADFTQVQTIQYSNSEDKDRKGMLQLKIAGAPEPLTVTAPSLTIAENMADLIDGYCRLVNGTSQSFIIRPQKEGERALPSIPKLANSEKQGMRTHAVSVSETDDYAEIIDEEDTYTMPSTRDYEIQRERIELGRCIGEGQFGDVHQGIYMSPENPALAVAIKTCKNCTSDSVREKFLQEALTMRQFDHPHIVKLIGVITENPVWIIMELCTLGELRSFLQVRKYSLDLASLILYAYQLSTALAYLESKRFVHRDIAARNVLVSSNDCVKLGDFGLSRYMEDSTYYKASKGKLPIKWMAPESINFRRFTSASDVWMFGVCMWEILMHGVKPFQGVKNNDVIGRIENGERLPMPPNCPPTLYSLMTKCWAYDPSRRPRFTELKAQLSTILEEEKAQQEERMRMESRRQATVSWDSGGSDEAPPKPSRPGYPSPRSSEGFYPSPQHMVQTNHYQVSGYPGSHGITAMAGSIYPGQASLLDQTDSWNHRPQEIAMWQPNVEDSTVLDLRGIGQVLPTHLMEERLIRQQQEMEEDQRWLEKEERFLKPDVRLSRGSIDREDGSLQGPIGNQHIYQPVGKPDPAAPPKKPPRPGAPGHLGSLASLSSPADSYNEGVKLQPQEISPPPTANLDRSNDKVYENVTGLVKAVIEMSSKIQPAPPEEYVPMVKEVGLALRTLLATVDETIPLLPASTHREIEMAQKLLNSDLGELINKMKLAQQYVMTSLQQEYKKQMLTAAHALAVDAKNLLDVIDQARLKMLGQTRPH
Chain of Concanavalin-A (Canavalia ensiformis) (P02866 whole entry, looked up): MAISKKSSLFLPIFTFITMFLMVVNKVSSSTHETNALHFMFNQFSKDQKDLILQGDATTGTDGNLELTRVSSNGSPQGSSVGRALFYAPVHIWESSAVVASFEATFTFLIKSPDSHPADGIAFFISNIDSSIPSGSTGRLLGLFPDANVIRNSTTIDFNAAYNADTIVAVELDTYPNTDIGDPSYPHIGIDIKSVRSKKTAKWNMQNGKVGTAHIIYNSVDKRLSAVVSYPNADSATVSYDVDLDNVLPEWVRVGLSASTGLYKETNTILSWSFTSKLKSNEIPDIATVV
Chain of Albumin (Bos taurus) (P02769 whole entry, looked up): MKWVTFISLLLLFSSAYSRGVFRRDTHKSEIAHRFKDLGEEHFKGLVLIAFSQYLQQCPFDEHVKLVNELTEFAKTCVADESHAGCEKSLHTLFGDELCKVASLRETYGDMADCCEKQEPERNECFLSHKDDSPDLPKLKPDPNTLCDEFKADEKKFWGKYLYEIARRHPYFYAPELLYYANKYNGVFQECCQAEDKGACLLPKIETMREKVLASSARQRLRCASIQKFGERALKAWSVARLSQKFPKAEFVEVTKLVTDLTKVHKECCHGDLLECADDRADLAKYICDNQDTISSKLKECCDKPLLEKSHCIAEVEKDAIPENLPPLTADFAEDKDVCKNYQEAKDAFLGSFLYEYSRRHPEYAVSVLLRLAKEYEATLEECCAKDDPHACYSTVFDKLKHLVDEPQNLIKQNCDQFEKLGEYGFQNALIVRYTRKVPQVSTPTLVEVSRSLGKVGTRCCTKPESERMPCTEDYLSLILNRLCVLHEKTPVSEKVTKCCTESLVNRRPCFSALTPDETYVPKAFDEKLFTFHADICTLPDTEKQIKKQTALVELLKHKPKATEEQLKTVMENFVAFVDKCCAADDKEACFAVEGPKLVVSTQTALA
Chain of Follistatin (Homo sapiens) (P19883 whole entry, looked up): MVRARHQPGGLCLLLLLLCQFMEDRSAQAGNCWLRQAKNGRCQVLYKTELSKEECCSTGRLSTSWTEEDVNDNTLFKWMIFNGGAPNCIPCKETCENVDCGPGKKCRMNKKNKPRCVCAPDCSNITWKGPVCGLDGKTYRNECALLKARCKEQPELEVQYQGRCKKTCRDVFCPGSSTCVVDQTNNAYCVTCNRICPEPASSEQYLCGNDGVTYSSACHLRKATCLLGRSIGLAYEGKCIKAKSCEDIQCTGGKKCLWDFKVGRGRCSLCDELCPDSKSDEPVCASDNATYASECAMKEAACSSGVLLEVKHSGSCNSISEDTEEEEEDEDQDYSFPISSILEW
Chain of Fibroblast growth factor 2 (Homo sapiens) (P09038 whole entry, looked up): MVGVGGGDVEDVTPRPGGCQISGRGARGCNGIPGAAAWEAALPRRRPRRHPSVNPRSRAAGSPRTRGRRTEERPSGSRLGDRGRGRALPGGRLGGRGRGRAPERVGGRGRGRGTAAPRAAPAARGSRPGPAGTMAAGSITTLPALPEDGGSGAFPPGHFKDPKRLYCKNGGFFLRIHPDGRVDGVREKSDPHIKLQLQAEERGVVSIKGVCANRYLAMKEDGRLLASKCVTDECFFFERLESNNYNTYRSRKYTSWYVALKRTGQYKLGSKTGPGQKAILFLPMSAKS

As to `CCCC[C@@H](O)C1=C(COc2ccccc2)C[C@H]2C(=O)N(Cc3ccccc3)C(=O)[C@H]2[C@H]1CO`, the composite z-score was 0.0031 in the assay with Albumin (Bos taurus); -0.287 in assay [2]; -0.0795 in assay [3]; 0.099 in assay [4]; 0.523 in assay [5]; -0.523 in [6]. For the same molecule, the composite z-score is 0.426 in the assay with Sam68 (KHDRBS1); 0.228 in assay [7]; 0.395 in assay [8]; -0.412 in assay [9]; -0.0512 in assay [10]; -0.0235 in [11]. Besides, the composite z-score in assay [12] amounted to 0.832; in assay [13], 0.269; in [14], 0.275; in the assay with Lefty1, 0.634; in assay [16], 0.371. Moreover, the composite Z-score in assay [1] was -0.861 (inactive). For the same molecule, the z-score in [15] is 0.85; in assay [17] it was -1.25 (inactive).
For the molecule `CCCCC[C@H]1OC[C@@]23C=C(Br)[C@@H](CC12)[C@@]1(CO1)C3=O` (stereo not given in full), the composite z-score in the assay with Albumin (Bos taurus) was -0.677; in assay [2], -0.126; in assay [3], -0.0907; in assay [4], -0.174; in [5] it was -0.0346; in [6], -0.144. The composite z-score in the assay with Sam68 (KHDRBS1) is 0.491; in assay [7], -0.194; in [8], -0.308; in assay [9], 2.98; in assay [10], -0.327; in assay [11], 0.215. The composite z-score is -0.411 in assay [12]; 0.0488 in [13]; -0.165 in assay [14]; 0.505 with Lefty1; -0.407 in [16]. Besides, in [1], the composite Z-score was 0.39 (inactive). The z-score in assay [15] is 0.617; in assay [17], -0.0658 (inactive).
On to `[N-]=[N+]=Nc1ccccc1C[C@@]1(C(=O)N2CCOCC2)N=C(c2ccc(OCCCO)cc2)O[C@@H]1c1ccccc1`, for which the composite z-score with Albumin (Bos taurus) was 0.847; in [2], 0.457; in [3] it was -0.224; in assay [4] it was 0.544; in assay [5] it was 2.59; in [6], -0.235. In addition, the composite z-score is 1.32 in the assay on Sam68 (KHDRBS1); -0.209 in assay [7]; 1.11 in [8]; 1.19 in assay [9]; 1.19 in [10]; 0.625 in [11]. The composite z-score in assay [12] came out at 0.986; in [13] it was 1.32; in assay [14], 1.35; with Lefty1, 0.3; in assay [16] it was 0.313. For the same molecule, in assay [1], the composite Z-score was 0.527 (inactive). The z-score in assay [15] is 1.08; in assay [17], -2.43 (inactive).
Consider `COC(=O)[C@@]1(Cc2ccc(OC)cc2)[C@H]2c3cc(C(=O)N(C)C)n(Cc4ccc(C)o4)c3C[C@H]2CN1C(=O)c1ccccc1`, for which the composite z-score with Albumin (Bos taurus) came to 0.814; in [2], 0.517; in assay [3], 0.204; in [4] it was 0.806; in [5] it was 2.99; in [6] it was 0.463. The composite z-score in the assay with Sam68 (KHDRBS1) is 0.933; in assay [7] it was -0.905; in assay [8] it was 0.842; in assay [9], 0.787; in assay [10] it was 1.26; in [11] it was 0.877. For the same molecule, the composite z-score was 0.984 in assay [12]; 0.262 in [13]; -0.48 in [14]; -0.0198 in the assay with Lefty1; 1.1 in assay [16]. Besides, the composite Z-score in [1] was 1.24 (inactive). The z-score in assay [15] is 1.26; in assay [17] it was -18.5 (active).
As to `CCOC(=O)C1=CC[C@@H](c2ccccc2F)N(S(=O)(=O)c2ccc(C)cc2)[C@H]1c1ccccc1`, the composite z-score in the assay with Albumin (Bos taurus) worked out at 0.437; in assay [2], 0.103; in assay [3], 0.0416; in assay [4], 0.338; in [5], 1.19; in assay [6], 0.212. In addition, the composite z-score with Sam68 (KHDRBS1) worked out at 1.18; in assay [7] it was 0.0943; in assay [8], 0.83; in [9], 0.477; in [10] it was 1.07; in assay [11], 0.13. Further, the composite z-score in assay [12] worked out at 0.756; in [13], 0.685; in assay [14], 0.0808; in the assay on Lefty1, 0.644; in [16], 0.349. In [1], the composite Z-score is -0.244 (inactive). Further, the z-score in assay [15] is 1.4; in assay [17] it was 1.56 (inactive).
As to `[N-]=[N+]=Nc1ccccc1C[C@@]1(C(N)=O)N=C(c2ccc(OCCCO)cc2)O[C@@H]1c1ccccc1N=[N+]=[N-]`, the composite z-score is 1.01 with Albumin (Bos taurus); 0.0059 in [2]; 0.0342 in [3]; 0.441 in assay [4]; 1.34 in assay [5]; -0.0264 in [6]. Also, the composite z-score with Sam68 (KHDRBS1) was 0.666; in assay [7], -0.359; in assay [8], 0.716; in assay [9], 1.76; in assay [10] it was 1.23; in assay [11] it was 0.0444. The composite z-score in assay [12] was 0.637; in assay [13], 0.062; in assay [14], -0.0354; in the assay on Lefty1 it was -0.37; in assay [16] it was 0.0911. Also, the composite Z-score in assay [1] was 0.127 (inactive). Also, the z-score was -0.498 in assay [15] and -4.2 (inactive) in [17].
